According to the supplement of paper PMC11150407:
The whole screen tested about 2,100 compounds, of which about 180 (8.6%) showed an effect of 50% or more. This excerpt belongs to a sample that is enriched for strong results.

tested on: MOLM1 and UCSD/AML1 (averaged); experiment: cell viability relative to DMSO control (POC); higher = less growth inhibition; details: 1 µM; 72 h
Experimental: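 Primary viability screen in the 3q26 EVI1-high AML cell lines MOLM1 and UCSD/AML1 (1.5e3 cells/well, 384-well), compounds at 1 uM for 72 h. ATP CellTiter-Glo read-out given as percent of viable cells over DMSO control (POC), averaged over duplicates. DMSO was the negative control and 5 uM etoposide the positive control. This mapping covers the MicroSource Spectrum and Selleck anticancer libraries (drug names).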

Compound | cell viability [%]
COc1cc([C@@H]2c3cc4c(cc3[C@H](OC(C)=O)[C@H]3COC(=O)[C@H]23)OCO4)cc(OC)c1OC | 6.04
CC(C)(N)Cc1ccccc1 | 110
COc1cc([C@@H]2c3cc4c(cc3[C@H](O)[C@H]3COC(=O)[C@@H]23)OCO4)cc(OC)c1OC | 12.3
CC(C)C[C@H](CN)CC(=O)O | 67.7
CN1C[C@H](C(=O)N[C@]2(C)O[C@@]3(O)[C@@H]4CCCN4C(=O)[C@H](Cc4ccccc4)N3C2=O)C=C2c3cccc4[nH]cc(c34)C[C@H]21 | 48.2
CC(C)=CCCC1(C)C=Cc2c(O)c3c(c(CC=C(C)C)c2O1)OC12C(=CC4CC1C(C)(C)OC2(C/C=C(/C)C(=O)O)C4O)C3=O (stereo not drawn) | 99.7
CO[C@H]1[C@H](O)[C@H](O[C@H]2CC[C@@]3(C=O)[C@H](CC[C@@H]4[C@@H]3CC[C@]3(C)[C@@H](C5=CC(=O)OC5)CC[C@]43O)C2)O[C@@H](C)[C@@H]1O | 1.75
COc1ccc(CCN2CCC(Nc3nc4ccccc4n3Cc3ccc(F)cc3)CC2)cc1 | 95.2
C[CH2][Hg][S]c1ccccc1C(=O)[O-].[Na+] | 99.6
CC(=O)O[C@@H]1C[C@H]2C(C)(C)C(=O)C=C[C@]2(C)[C@H]2CC[C@]3(C)C(=CC(=O)O[C@H]3c3ccoc3)[C@@]21C | 75.1
COc1cc2ccc(=O)oc2c2ccoc12 | 104
O=P1(NCCCl)OCCCN1CCCl (stereo not drawn) | 105
C[C@]12CC[C@H](O)C[C@H]1CC[C@@H]1[C@@H]2C[C@@H](O)[C@]2(C)[C@@H](C3=CC(=O)OC3)CC[C@]12O | 18.7
O=C1CN=C(c2ccccc2Cl)c2cc([N+](=O)[O-])ccc2N1 | 87
CC(C)N(CCC(C(N)=O)(c1ccccc1)c1ccccn1)C(C)C (stereo not drawn) | 113
S=C=NCc1ccccc1 | 95.3
O=P1(NCCCl)OCCCN1CCCl (stereo not drawn) [Ifosfamide] | 105
O=C1CCC[C@@H]2[C@H]3C[C@@H](CN12)[C@@H]1CCCCN1C3.[O-][Cl+3]([O-])([O-])O | 95.6
COC(=O)C(c1ccccc1)C1CCCCN1 (stereo not drawn) | 89.3
C=C(C)c1cc2cc(C(C)=O)c(O)cc2o1 | 104
CC[C@H]1[C@@H]2C[C@H]3[C@@H]4N(C)c5ccccc5[C@]45C[C@@H]([C@@H]2[C@H]5O)N3[C@@H]1O | 109
C[C@@H]1O[C@@H](O[C@@H]2C=C3CC[C@@H]4[C@H](CC[C@]5(C)[C@@H](c6ccc(=O)oc6)CC[C@]45O)[C@@]3(C)CC2)[C@H](O)[C@H](O)[C@H]1O | 2.01
O=[N+]([O-])O[C@@H]1CO[C@H]2[C@@H]1OC[C@@H]2O | 98.1
COc1cc2c(cc1OC)[C@@H]1C(=O)c3ccc(OC)c(CC=C(C)C)c3O[C@@H]1CO2 | 103
CC(=O)O[C@H]1CC[C@@]2(C)[C@H](CC[C@@H]3[C@@H]2CC[C@]2(C)[C@@H](C4=CC(=O)OC4)[C@@H](OC(C)=O)C[C@]32O)C1 | 2.29

Compound | cell viability [%]
COc1cc2c(c(OC)c1OC)-c1ccc(OC)c(=O)cc1[C@@H](NC(C)=O)CC2 | 6.75
C=CCc1ccc(OC)cc1 | 107
CNc1ccc(C(=O)CC(O)CCC(C)C2OC(=O)CC(O)CC(=O)CC(O)CC(O)CC(O)CC(O)CC3(O)CC(O)C(C(=O)OC)C(CC(O[C@@H]4O[C@H](C)[C@@H](O)[C@H](N)[C@@H]4O)/C=C/C=C/C=C/C=C/C=C/C=C/C=C/C2C)O3)cc1.COC(=O)C1C(O)CC2(O)CC(O)CC(O)CC(O)CC(O)CC(=O)CC(O)CC(=O)OC(C(C)CCC(O)CC(=O)c3ccc(N)cc3)C(C)/C=C/C=C/C=C/C=C/C=C/C=C/C=C/C(O[C@@H]3O[C@H](C)[C@@H](O)[C@H](N)[C@@H]3O)CC1O2 (stereo partly drawn) | 93.4
C[N+]1(C)CCc2cc3c(cc2[C@H]1[C@@H]1OC(=O)c2c1ccc1c2OCO1)OCO3 | 104
O=C(NC(=O)c1c(F)cccc1F)Nc1cc(Cl)c(OC(F)(F)C(F)C(F)(F)F)cc1Cl (stereo not drawn) | 93.9
COc1cc2c(cc1-c1cc3cc4ccoc4cc3oc1=O)OCO2 | 99.4
CSc1nc(NC(C)C)nc(NC(C)C)n1 | 102
O=C1C(Cl)=C(Cl)C(=O)C(Cl)=C1Cl | 114
C=C[C@H]1CN2CC[C@H]1C[C@@H]2[C@@H](O)c1ccnc2ccccc12 | 113
O=C(NC(=O)c1ccccc1Cl)Nc1ccc(OC(F)(F)F)cc1 | 113
COc1cc([C@@H]2c3cc4c(cc3[C@H](O)[C@H]3COC(=O)[C@H]23)OCO4)cc(OC)c1OC | 6.17
CC1=C2C(=CO[C@H](C)[C@H]2C)C(O)=C(C(=O)O)C1=O | 104
CC1=C(O)C(=O)C=C2C1=CC=C1[C@@]2(C)CC[C@@]2(C)[C@@H]3C[C@](C)(C(=O)O)CC[C@]3(C)CC[C@]12C | 30.1
c1cncc([C@@H]2CCCCN2)c1 | 107
C[C@@H](CO)NC(=O)[C@@H]1C=C2c3cccc4[nH]cc(c34)C[C@H]2N(C)C1 | 102
C[C@]12CC[C@H]3[C@@H](CCC4=CC(=O)CC[C@@]43C)[C@@H]1CC[C@@H]2O | 103
CC(O)(CS(=O)(=O)c1ccc(F)cc1)C(=O)Nc1ccc(C#N)c(C(F)(F)F)c1 (stereo not drawn) [Bicalutamide (Casodex)] | 101
CCN1C[C@]2(OC(=O)c3ccccc3NC(C)=O)CC[C@H](OC)[C@@]34[C@@H]2C[C@@H]([C@@H]13)[C@@]1(O)C[C@H](OC)[C@H]2C[C@@H]4[C@]1(O)[C@H]2OC | 96.8
CC(C)C[C@H]1C(=O)N2CCC[C@H]2[C@]2(O)O[C@](NC(=O)[C@@H]3C=C4c5cccc6[nH]c(Br)c(c56)C[C@H]4N(C)C3)(C(C)C)C(=O)N12 | 108
c1ccc(/N=N/c2ccccc2)cc1 | 96.4
CC[C@@]1(O)C[C@H](O[C@H]2C[C@H](N(C)C)[C@H](O)[C@H](C)O2)c2c(cc3c(c2O)C(=O)c2c(O)cccc2C3=O)[C@H]1C(=O)OC | 38.5
OC[C@@H]1CCCN2CCCC[C@H]12 | 83
CCCCCCCCCc1ccc(O)cc1 | 105
NCC(=O)c1ccccc1 | 130
COC[C@]12CN(C=O)[C@@H]3[C@@H]4[C@H](OC)[C@H]1[C@@]3([C@@H](OC)C[C@H]2O)[C@@H]1C[C@@]2(O)[C@H](OC(=O)c3ccccc3)[C@@H]1[C@]4(OC(C)=O)[C@@H](O)[C@@H]2OC | 111

Compound | cell viability [%]
C[C@]12CCC(=O)C[C@@H]1CC[C@@H]1[C@@H]2CC[C@]2(C)C(=O)CC[C@@H]12 [5alpha-ANDROSTAN-3,17-DIONE] | 101
CNC(=O)Oc1cccc2c1OC(C)(C)C2 | 85.3
C=C(C)[C@H]1Cc2c(ccc3c(=O)c4c(oc23)COc2cc(OC)c(OC)cc2-4)O1 | 106
N[C@@H]1C[C@H]1c1ccccc1.N[C@H]1C[C@@H]1c1ccccc1 | 93.1
COC(=O)[C@@H]1C[C@H](OC(C)=O)C(=O)[C@H]2[C@@]1(C)CC[C@H]1C(=O)O[C@H](c3ccoc3)C[C@]21C | 104
COc1ccc2c(c1OC)C(=O)O[C@H]2[C@H]1c2cc3c(cc2CCN1C)OCO3 | 93.9
COc1cc([C@@H]2c3cc4c(cc3[C@H](OC(C)=O)[C@H]3COC(=O)[C@@H]23)OCO4)cc(OC)c1OC | 34.9
COc1ccc(C[C@H]2NC[C@H](O)[C@H]2OC(C)=O)cc1 | 3.59
CNC(Cc1c[nH]c2ccccc12)C(=O)O (stereo not drawn) | 102
Cc1c(O)c(O)cc2c1CC=C1[C@@]2(C)CC[C@@]2(C)[C@@H]3C[C@](C)(C(=O)O)CC[C@]3(C)CC[C@]12C | 11.5
COc1cc(OC)c2c(c1)O[C@H](c1ccc(OC)c(OC)c1)[C@@H](O)C2 | 100
C[C@@H]1CC[C@@]2(OC1)O[C@H]1[C@@H](O)[C@H]3[C@@H]4CC[C@H]5C[C@@H](O[C@@H]6O[C@H](CO)[C@H](O[C@@H]7O[C@H](CO)[C@@H](O)[C@H](O[C@@H]8OC[C@@H](O)[C@H](O)[C@H]8O)[C@H]7O[C@@H]7O[C@H](CO)[C@H](O)[C@H](O[C@@H]8O[C@H](CO)[C@@H](O)[C@H](O)[C@H]8O)[C@H]7O)[C@H](O)[C@H]6O)[C@H](O)C[C@]5(C)[C@H]4CC[C@]3(C)[C@H]1[C@@H]2C | 92.7
CN1C2CCC1CC(O)C2 (stereo not drawn) | 109
c1cc2c(cc1[C@H]1OC[C@H]3[C@@H]1CO[C@H]3c1ccc3c(c1)OCO3)OCO2 | 84.6
CC(C)CCCC1(C)C=Cc2c(O)c3c(c(CCC(C)C)c2O1)OC12C(CC4CC1C(C)(C)OC2(CCC(C)C(=O)O)C4O)C3=O (stereo not drawn) | 106
COC(=O)NC(=S)Nc1ccccc1NC(=S)NC(=O)OC | 116
CC(=O)O[C@H]1C[C@@H](OC(C)=O)C(C)(C)C2C[C@@H](OC(C)=O)[C@]3(C)C(CC[C@@]4(C)[C@H](c5ccoc5)C(=O)[C@H]5O[C@]543)[C@]21C (stereo partly drawn) | 85.4
COc1ccc2c(c1OC)C(=O)O[C@@H]2[C@H]1c2cc3c(cc2CCN1C)OCO3 | 88
CC(=O)O[C@H]1[C@H]2[C@@H](OC(=O)Cc3ccccc3)[C@@H](C)C[C@]2(OC(C)=O)C(=O)/C(C)=C/[C@@H]2[C@H](CC[C@@]13CO3)C2(C)C | 96.8
C[C@@H]1C[C@@H]([C@H](O)CC2CC(=O)NC(=O)C2)C(=O)[C@@H](C)C1 | 18.4
CC1(C)C(=O)C=C[C@@]2(C)C1=C(O)C(=O)[C@]1(C)[C@@H]2CC[C@@]2(C)[C@H](c3ccoc3)C[C@H]3O[C@]321 | 85.9
CC[C@@H](CO)NC(=O)[C@@H]1C=C2c3cccc4[nH]cc(c34)C[C@H]2N(C)C1 | 98
C=C(C)[C@H]1Cc2c(ccc3c2O[C@@H]2COc4cc(OC)c(OC)cc4[C@@H]2C3=O)O1 | 26.4
